Shown are actives, neighbours in structure and some others; about 0.9% of the full set was active somewhere.
RXFP1 ag = activates the human relaxin receptor RXFP1. Q9HBX9. HEK293T-RXFP1 cAMP TR-FRET, 30 min; response scale: percent of porcine relaxin response, buffer zero. Potency, µM (doses to about 57.5 µM), for the others: top-dose activation, most hits filed as activators. actives 0.3% (n = 370,000); active = well fitted activation curve with a large enough effect; inconclusive = small, poorly fitted or top-dose-only effect; also: potency is read from the fitted curve at half-maximal effect; % is scaled to controls: 0 for no effect and ±100 for the full control effect; nearly all actives have a fitted effect of over 60% in size
Target sequence (Q9HBX9 whole entry, looked up): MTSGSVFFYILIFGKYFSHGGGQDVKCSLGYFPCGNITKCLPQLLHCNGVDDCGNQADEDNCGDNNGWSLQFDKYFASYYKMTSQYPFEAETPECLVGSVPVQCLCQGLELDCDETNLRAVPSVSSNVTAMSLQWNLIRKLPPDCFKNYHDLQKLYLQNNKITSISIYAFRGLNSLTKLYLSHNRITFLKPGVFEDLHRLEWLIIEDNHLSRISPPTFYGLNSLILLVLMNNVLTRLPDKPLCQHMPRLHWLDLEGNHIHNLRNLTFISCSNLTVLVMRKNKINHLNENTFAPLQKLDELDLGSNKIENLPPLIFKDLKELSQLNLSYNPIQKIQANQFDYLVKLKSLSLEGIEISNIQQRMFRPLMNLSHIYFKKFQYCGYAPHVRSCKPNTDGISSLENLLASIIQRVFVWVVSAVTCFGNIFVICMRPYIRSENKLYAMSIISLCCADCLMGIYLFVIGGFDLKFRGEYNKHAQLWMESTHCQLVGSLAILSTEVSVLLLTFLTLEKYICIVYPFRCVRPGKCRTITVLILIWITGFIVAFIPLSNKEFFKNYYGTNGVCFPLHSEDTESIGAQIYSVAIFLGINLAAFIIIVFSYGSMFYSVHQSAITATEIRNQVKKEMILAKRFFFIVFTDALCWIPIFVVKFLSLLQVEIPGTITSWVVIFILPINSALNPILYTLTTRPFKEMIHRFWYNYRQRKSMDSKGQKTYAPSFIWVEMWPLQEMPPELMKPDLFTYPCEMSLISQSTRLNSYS
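HEK293T cells stably expressing RXFP1 were pretreated with the PDE4 inhibitor Ro 20174, exposed to compounds for 30 min at 37C, lysed, and cAMP was read by TR-FRET. Data normalized to buffer (basal) and 29 nM porcine relaxin (100%).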
gsp antagonist = gsp mutant antagonism; gsp-mutant cells, cAMP HTRF, 30 min; Potency, µM (top dose mostly 76.9 µM), for inactives: at the highest dose activity change, negative = inhibition, actives largely listed as inhibitors; actives 0.4% (n = 340,000); calls by dose curve; cell line not stated here;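 also: intracellular cAMP measured with PDE inhibitor Ro 20-1724 present during compound exposure; potency is read from the fitted curve at half-maximal effect; % is scaled to controls: 0 for no effect and ±100 for the full control effect; nearly all actives have a fitted effect of over 65% in size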
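G418-selected cells were plated in DMEM/10% FBS for 16-24 h at 37C, then treated with compounds plus the PDE inhibitor […] (300 uM solution added) for 30 min at 37C. Intracellular cAMP was measured by HTRF after 30 min lysis at room temperature.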
RXFP1 antag = antagonists of human relaxin receptor RXFP1. Q9HBX9. HEK293-RXFP1, relaxin-stimulated cAMP HTRF, 30 min; stronger effect = lower value. activity change, negative = inhibition, % at 57.5 µM. actives 0.59% (n = 350,000). AID 1259400;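 active = activity change of -60% or lower, but not beyond a set lower limit; inconclusive = change between -60% and -40%, or beyond the set limit; inactive = change above -40%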; also: % is scaled to controls: 0 for no effect and ±100 for the full control effect
gsp ag = agonists of gsp mutant (McCune-Albright syndrome); gsp mutant cells, cAMP HTRF, 30 min; Potency, µM (titrated, usually from 76.9 µM), for the others: at the highest dose activation (cAMP increase), hits mostly activators; actives 0.13% (n = 340,000); AID 624287; active = well fitted activation curve with a large enough effect; inconclusive = small, poorly fitted or top-dose-only effect, or another doubt; inactive = no such curve, though single readings can be large or run the other way; cell line not stated here;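 also: phosphodiesterase inhibitor Ro 20-1724 added with compounds to block cAMP breakdown; potency is read from the fitted curve at half-maximal effect; nearly all actives have a fitted effect of over 60% in size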
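Cells stably selected in G418 were plated at 2000/well, grown 16-24 hr, then given compounds in DMSO with the PDE inhibitor […] (300 uM solution added) for 30 min at 37C; cAMP was read by HTRF.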
The depositor's hits bear a star; ? = inconclusive; . = not tested or not shown; [ ] = another dose, or the depositor's remark.

SMILES	RXFP1 ag	gsp antagonist	RXFP1 antag	gsp ag
CCOC(=O)c1cccc(NS(=O)(=O)c2cc3c(cc2C)NC(=O)CO3)c1	2%	.	7	.
N#Cc1c(-c2ccc(Cl)cc2)cc(-c2cccs2)nc1SCC(=O)O	4%	10µM*	-23	?
Fc1cnc(N/N=C/c2ccc(-c3ccc(Br)cc3)o2)nc1N1CCOCC1	5%	4%	-15	19%
O=C(COc1ncnc2cc([N+](=O)[O-])ccc12)N(CCc1ccccc1)Cc1ccccc1	10%	28µM*	0	?
CCOC(=O)C1=C(CC)Nc2ccccc2N=C1NC(=O)CCNC(C)=O	0%	-13%	-75*	-2%[15.4 µM]
Cc1ccccc1C(=O)Nc1ccc(C(=O)N2CCCC(N(C)C)c3ccccc32)cc1 (configuration not stated)	.	.	1	.
CSc1nc(Nc2ccc(C)cc2C)cc(-c2ccccc2)n1	1%	.	-25	.
Cc1ccc(S(=O)(=O)NCCC(=O)N2CCN(S(=O)(=O)c3ccccc3)CC2)cc1C	1%	-1%	-2	7%[15.4 µM]
CC(=O)Nc1ccn(C2COC(COC(=O)c3ccccc3)O2)c(=O)n1 (configuration not stated)	.	.	-14	.
CC(C)(C)c1cc(=O)[nH]c(SCc2ccccc2Cl)n1	0%	6%	-74*	-9%[15.4 µM]
O=C(Nc1ccc(Cl)c(Cl)c1)Nc1nnc(-c2ccncc2)s1	5%	7%	-13	-4%[15.4 µM]
CCN1CCCC1CN (configuration not stated)	.	.	7	.
COCCn1ccc2c(OCC(=O)Nc3cc(OC)ccc3OC)cccc2c1=O	0%	?	-5	18%
Fc1ccc(-c2cc(-c3nc(-c4ccccc4)no3)[nH]n2)cc1	-2%	.	-5	.
Cc1ccc(S(=O)(=O)N2CCOCC2)cc1NC(=O)c1cc([N+](=O)[O-])ccc1N1CCOCC1	12%	7%	-7	11µM*
CCCCN1C(=O)c2[nH]nc(-c3ccccc3O)c2C1c1ccc(C(C)(C)C)cc1 (configuration not stated)	-1%	.	-15	.
CCN(C(=O)c1ccco1)c1nnc(-c2ccc(OC)cc2)s1	?	-1%	-14	32µM*
c1ccc2c(c1)CCc1ccccc1N2	.	.	-17	.
CC(=O)N1CCN(S(=O)(=O)c2cccc(C(=O)Nc3ccc4c(c3)OCO4)c2)CC1	2%	11µM*	-5	2%[15.4 µM]
Cc1cc(C)n2nc(C(=O)N3CCN(c4ccc([N+](=O)[O-])cc4)CC3)nc2n1	24%	11µM*	.	26%
OCCN(CC(O)COc1ccccc1)CC(O)Cn1ccc2ccccc21 (configuration not stated)	-1%	11%	5	7%
CCCn1c(=S)[nH]c2cc(C(=O)N(CCO)Cc3ccccc3)ccc2c1=O	3%	-27%	-75*	-13%
Cc1cc(/C=N\NC(=O)COc2cccc3cccnc23)c(C)n1-c1ccc(Br)cc1	1%	2%	-2	?
CCc1ccc2oc(-c3ccc(OC)cc3)cc(=Nc3cccc(C(=O)O)c3)c2c1	1%	.	-33	16%[15.4 µM]
Cc1cccc(NS(=O)(=O)c2cc([N+](=O)[O-])ccc2C)n1	4%	8%	-62*	2%[15.4 µM]
SMILES	RXFP1 ag	gsp antagonist	RXFP1 antag	gsp ag
C=CC(=O)N1C/C(=C/c2ccc(Cl)cc2)C(=O)/C(=C\c2ccc(Cl)cc2)C1	.	4%	-67*	29%
COC(=O)C1CCN(S(=O)(=O)c2ccc(N3CCCCS3(=O)=O)cc2)CC1	-2%	.	-1	.
CCOC(=O)c1nnn(-c2nonc2N)c1CN1CCCC1	-2%	50µM*	8	-58%
CCOc1ccc(NC(=O)N2CC3CCCN3c3ccccc32)cc1 (configuration not stated)	2%	.	-61*	.
CCOc1ccc(/C=C2\SC(=S)NC2=O)cc1OC	1%	?	-73*	-26%
COc1ccc(/C=N\NC(=O)c2ccccc2Cl)cc1COc1c(F)c(F)c(F)c(F)c1F	0%	-15%	-13	18%[15.4 µM]
COc1ccc(OC)c(-c2csc(NC(=O)C3COc4ccccc4O3)n2)c1 (configuration not stated)	-1%	-14%	2	-14%
Cc1ccc(C(=O)Nc2nnc(COc3ccccc3)s2)cc1	?	27%	4	?
CN1C(=O)/C(=C/c2ccccc2F)Sc2ccc(C(=O)N3CCCC3)cc21	-1%	28µM*	-25	5%
Cc1ccc(N(C(=O)c2snc(C(N)=O)c2N)C(C(=O)NCC2CCCO2)c2ccc(C)o2)c(C)c1 (configuration not stated)	2%	-20%	-63*	1%[15.4 µM]
Cc1ccc(C(C)(C)C)cc1S(=O)(=O)Nc1cccc(C(=O)N2CCN(c3ccccn3)CC2)c1	1%	40µM*	?	-19%
CCC1=C[C@@H]2CN(C1)Cc1c([nH]c3ccccc13)[C@@](C(=O)OC)(c1cc3c(cc1OC)N(C)[C@H]1[C@@](O)(C(=O)OC)[C@H](OC(C)=O)[C@]4(CC)C=CCN5CC[C@]31[C@@H]54)C2	.	.	-33	.
N#CC1(c2ccc(F)cc2)CCC(=O)CC1	.	.	-9	.
Cn1c(=O)c2sccc2n2c(CCCC(=O)NCc3ccc4c(c3)OCO4)nnc12	?	-1%	8	35µM*
CCN1CCN(c2ccc(S(=O)(=O)N3CCOCC3)cc2NC(=O)c2ccc(C(F)(F)F)cc2)CC1	1%	-2%	-1	9%[15.4 µM]
COc1ccc2c(c1)c(CC(=O)OC/C=C(\C)CC/C=C(\C)CCC=C(C)C)c(C)n2C(=O)c1ccc(Cl)cc1	.	.	9	.
COc1ccc(/C=C2\SC(=S)N(NS(=O)(=O)c3ccccc3)C2=O)c(OC)c1	4%	?	-68*	-155%
Cc1ccccc1Nc1c(-c2cccnc2)nc2cccc(C)n12	0%	-10%	?	-21%
O=c1cc(-c2ccccc2)[nH]n1-c1ccccc1	.	-18%	-73*	20%
CC(C)(C)c1cc(C=O)cc(C(C)(C)C)c1O	.	.	-20	.
CN(C)S(=O)(=O)c1ccc(Cl)c(C(=O)OCC(=O)NC(=O)NC2CCCC2)c1	2%	1µM*	-4	-10%
Cc1cc(C(=O)NCCN2C(=O)S/C(=C\c3cccs3)C2=O)ccc1[N+](=O)[O-]	1%	25µM*	-4	5%
CNC(=O)CN(CCN(CCN(CC(=O)[O-])CC(=O)NC)CC(=O)[O-])CC(=O)[O-].O.[Gd+3]	.	.	-11	.
CCOC(=O)c1c(C)[nH]c(C(=O)COC(=O)CCC(=O)c2ccc3c(c2)OCCO3)c1C	0%	28µM*	-2	5%
Cc1cc(C)cc(NC(=O)CCn2c(=S)[nH]c3ccccc3c2=O)c1	0%	-2%	-32	-4%
COc1ccc(NC(=O)CSc2nc(O)cc(=O)n2-c2ccc(OC)cc2)cc1	2%	?	-78*	?

Assay outcomes deposited in PubChem by National Center for Advancing Translational Sciences (NCATS).
